# Several values for one entry are separate records, joined by “and”; a condition that tells them apart may be missing. Identical values can stand only once. Some compounds were tested as several samples or in several runs, with calls that do not always agree. Activity calls are given as the source filed them. Rule for the calls: active = hit-call score of the fitted dose curve at least 0.9, where 1 is the maximum; inactive = score below 0.9.
# Molecular target: Cytochrome P450 2C18 (Homo sapiens) (UniProt P33260)
# Test: NVS_ADME_hCYP2C18: NovaScreen (NVS) CYP450-related Enzyme Activity (ADME) Assay for human CYP2C18 (AID 2283103)
# Description: NVS_ADME_hCYP2C18 is a biochemical, single-readout assay that uses extracted gene-proteins in a cell-free assay. Measurements were taken 0.5 hour after chemical dosing in a 96-well plate.NVS_ADME_hCYP2C18 is one of one assay component(s) measured or calculated from the NVS_ADME_hCYP2C18 assay. It is designed to make measurements of enzyme activity, a form of enzyme reporter, as detected with fluorescence intensity signals by Fluorescence technology.Data from the assay component NVS_ADME_hCYP2C18 was analyzed into 1 assay endpoint. This assay endpoint, NVS_ADME_hCYP2C18, was analyzed in the positive analysis fitting direction relative to Acetonitrile as the negative control and baseline of activity. Using a type of enzyme reporter, loss-of-signal activity can be used to understand changes in the enzymatic activity as they relate to the gene CYP2C18. Furthermore, this assay endpoint can be referred to as a primary readout, because this assay has produced multiple assay endpoints where this one serves a enzymatic activity function. To generalize the intended target to other relatable targets, this assay endpoint is annotated to the cyp intended target family, where the subfamily is xenobiotic metabolism.
# Binding assays used specific radioligands (tritiated, iodinated) with non-radioactive competitive displacement ligands in agonist or antagonist protocols (as indicated) and various reference compounds and inhibitors to titrate specific binding to receptors and transporters. Most enzyme assays (CYPs, kinases, phosphatases, proteases, HDACs) used recombinant protein and specific substrates (fluorescence mostly, some colorimetric and radioactive) and inhibitors, followed by a biochemical separation of substrate and product. All assays for the biochemical HTS were initially run in duplicate at a single concentration (10 uM for CYP450 assays and 25 uM for all others). Assay-chemical combinations meeting a pre-defined threshold (e.g., 30% inhibition and other criteria defined below) were then run in singleton concentration-response format with maximum concentration of 20 uM for CYPs and 50 uM for all others. Each assay was run with positive and negative controls, and concurrent controls on every plate. The follow-up (secondary) screen tested active chemical-pairs in concentration series, as well as a few additional assays not tested in the primary screen, some selected negative inactives, and several cases re-run in the concentration series for confirmatory purposes.
# Sequence of Cytochrome P450 2C18 (Homo sapiens) (P33260 whole entry, looked up): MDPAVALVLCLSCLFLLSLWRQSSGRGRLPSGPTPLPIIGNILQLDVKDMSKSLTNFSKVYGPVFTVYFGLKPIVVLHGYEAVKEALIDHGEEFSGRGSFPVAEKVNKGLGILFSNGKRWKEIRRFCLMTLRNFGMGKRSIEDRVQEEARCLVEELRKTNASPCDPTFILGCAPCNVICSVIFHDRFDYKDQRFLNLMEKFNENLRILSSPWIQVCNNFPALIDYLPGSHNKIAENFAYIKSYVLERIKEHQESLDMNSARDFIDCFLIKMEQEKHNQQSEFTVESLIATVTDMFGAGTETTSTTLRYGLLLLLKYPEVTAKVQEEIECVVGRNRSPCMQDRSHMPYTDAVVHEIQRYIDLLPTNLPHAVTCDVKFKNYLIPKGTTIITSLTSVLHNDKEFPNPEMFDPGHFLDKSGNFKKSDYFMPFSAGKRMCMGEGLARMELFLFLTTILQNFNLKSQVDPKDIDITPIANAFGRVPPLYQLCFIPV
Compound,AC50,outcome
C=CCOC(Cn1ccnc1)c1ccc(Cl)cc1Cl (stereo unspecified),0.427 µM (active),
CC(=O)[C@H]1CC[C@H]2[C@@H]3CCC4=CC(=O)CC[C@]4(C)[C@H]3CC[C@]12C,7.03 µM (active) and 2.27 µM (active),inactive
C#C[C@]1(O)CC[C@H]2[C@@H]3CCc4cc(O)ccc4[C@H]3CC[C@@]21C,1.46 µM (active) and 1.72 µM (active),inactive
CCCCOCCOCCOCc1cc2c(cc1CCC)OCO2,4.47 µM (active),
Cc1nn(C)c(Oc2ccccc2)c1C=NOCc1ccc(C(=O)OC(C)(C)C)cc1,,inactive
CC(=O)O[C@]1(C(C)=O)CC[C@H]2[C@@H]3C=C(Cl)C4=CC(=O)[C@@H]5C[C@@H]5[C@]4(C)[C@H]3CC[C@@]21C,6.86 µM (active),inactive
C#CCOC(=O)[C@@H](C)Oc1ccc(Oc2ncc(Cl)cc2F)cc1,2.13 µM (active),
CC(C)(c1ccc(O)cc1)c1ccc(O)cc1,6.12 µM (active) and 7.43 µM (active),
CSC(=O)c1cccc2nnsc12,3.8 µM (active),
S=C([S-])NCCNC(=S)[S-].[Mn+2],10 µM (active),
Oc1ccc(C(c2ccc(O)cc2)C(Cl)(Cl)Cl)cc1,0.668 µM (active),
CCCCC(CC)COC(=O)c1ccccc1C(=O)O (stereo unspecified),,inactive
CCCCC(CC)CN1C(=O)C2C3C=CC(C3)C2C1=O (stereo unspecified),4.81 µM (active),
COC(=O)CSc1cc(N=c2sc(=O)n3n2CCCC3)c(F)cc1Cl,,inactive
O=c1c(-c2ccc(O)cc2)coc2cc(O)cc(O)c12,,inactive
N#CSCSc1nc2ccccc2s1,2.72 µM (active),
S=C(S)NCCNC(=S)S.[Mn+2].[S-]C([S-])=NCCN=C([S-])[S-].[Zn+2],,inactive
CCOC(=O)NCCOc1ccc(Oc2ccccc2)cc1,4.5 µM (active),
CC(C)[C@@H](C(=O)O[C@@H](C#N)c1cccc(Oc2ccccc2)c1)c1ccc(Cl)cc1,,inactive
C[C@]12CC[C@@H]3c4ccc(O)cc4CC[C@H]3[C@@H]1CC[C@@H]2O,9.57 µM (active),
CCCCCOC(=O)COc1cc(N2C(=O)C3=C(CCCC3)C2=O)c(F)cc1Cl,,inactive
CC(C)(C)[C@@H](O)[C@@H](Cc1ccc(Cl)cc1)n1cncn1,5.35 µM (active),
CCN(CC)CCOc1ccc(C(=C(Cl)c2ccccc2)c2ccccc2)cc1,11.4 µM (active) and 4.62 µM (active),

# Source: PubChem BioAssay (EPA / NIEHS)
